Laboratory results reported in the supplement of paper PMC8728848.
The full list was thinned out, with the strongest signals kept by preference.

Assays:
Assay in all cases: glycan array binding signal (z-score within array); higher = stronger binding
[1] = molecular target: Fuc(a1-2)Gal(b1-3)GalNAc(b1-3)Gal; settings: glycan notation: IUPAC condensed, linker removed; mutation: F335Y
Summary of the method: (§1)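 The Consortium for Functional Glycomics database supplied 3228 glycan arrays, of which those lacking an available protein sequence were dropped. The binding signal, a within-array Z-score, was averaged across arrays of the same protein sequence and across linkers. Negative scores can be read as non-binding.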

[2] = molecular target: Fuc(a1-2)Gal(b1-3)GalNAc(b1-4)[Neu5Ac(a2-3)]Gal(b1-4)Glc; settings: glycan notation: IUPAC condensed, linker removed; mutation: F335Y
Summary of the method: as §1

[3] = molecular target: Fuc(a1-3)[Gal(b1-4)]GlcNAc(b1-4)Gal(b1-4)[Fuc(a1-3)]GlcNAc; settings: glycan notation: IUPAC condensed, linker removed; mutation: F335Y
Summary of the method: as §1

[4] = molecular target: Gal(a1-6)Glc; settings: glycan notation: IUPAC condensed, linker removed; mutation: F335Y
Summary of the method: as §1

[5] = molecular target: Gal(b1-3)[GlcNAc(b1-6)]GalNAc; settings: glycan notation: IUPAC condensed, linker removed; mutation: F335Y
Summary of the method: as §1

[6] = molecular target: Gal(b1-4)GlcNAc(b1-3)GalNAc; settings: glycan notation: IUPAC condensed, linker removed; mutation: F335Y
Summary of the method: as §1

[7] = molecular target: Gal6S(b1-4)Glc6S; settings: glycan notation: IUPAC condensed, linker removed; mutation: F335Y
Summary of the method: as §1

[8] = molecular target: GlcNAc(b1-2)Gal(b1-3)GalNAc; settings: glycan notation: IUPAC condensed, linker removed; mutation: F335Y
Summary of the method: as §1

[9] = molecular target: GlcNAc(b1-3)Gal; settings: glycan notation: IUPAC condensed, linker removed; mutation: F335Y
Summary of the method: as §1

[10] = molecular target: GlcNAc(b1-3)GalNAc; settings: glycan notation: IUPAC condensed, linker removed; mutation: F335Y
Summary of the method: as §1

[11] = molecular target: GlcNAc(b1-3)Man; settings: glycan notation: IUPAC condensed, linker removed; mutation: F335Y
Summary of the method: as §1

[12] = molecular target: Man(a1-2)Man(a1-2)Man(a1-6)[Man(a1-3)]Man; settings: glycan notation: IUPAC condensed, linker removed; mutation: F335Y
Summary of the method: as §1

[13] = molecular target: Man(a1-2)Man(a1-3)[Man(a1-2)Man(a1-6)]Man; settings: glycan notation: IUPAC condensed, linker removed; mutation: F335Y
Summary of the method: as §1

[14] = molecular target: Man(a1-2)Man(a1-3)[Man(a1-2)Man(a1-6)]Man(a1-6)[Man(a1-2)Man(a1-2)Man(a1-3)]Man; settings: glycan notation: IUPAC condensed, linker removed; mutation: F335Y
Summary of the method: as §1

[15] = molecular target: Man(a1-2)Man(a1-6)[Man(a1-3)]Man(a1-6)[Man(a1-2)Man(a1-2)Man(a1-3)]Man(b1-4)GlcNAc(b1-4)GlcNAc; settings: glycan notation: IUPAC condensed, linker removed; mutation: F335Y
Summary of the method: as §1

[16] = molecular target: Man(a1-3)[Man(a1-6)]Man(a1-6)[Man(a1-2)Man(a1-3)]Man(b1-4)GlcNAc(b1-4)GlcNAc; settings: glycan notation: IUPAC condensed, linker removed; mutation: F335Y
Summary of the method: as §1

[17] = molecular target: Man(a1-3)[Man(a1-6)]Man(a1-6)[Man(a1-3)]Man; settings: glycan notation: IUPAC condensed, linker removed; mutation: F335Y
Summary of the method: as §1

[18] = molecular target: Neu5Ac(a2-3)Gal(b1-3)GalNAc; settings: glycan notation: IUPAC condensed, linker removed; mutation: F335Y
Summary of the method: as §1

[19] = molecular target: Neu5Ac(a2-3)Gal(b1-4)GlcNAc(b1-6)[Neu5Ac(a2-3)Gal(b1-3)]GalNAc; settings: glycan notation: IUPAC condensed, linker removed; mutation: F335Y
Summary of the method: as §1

[20] = molecular target: Neu5Ac(a2-6)Gal(b1-4)GlcNAc(b1-3)Gal(b1-4)[Fuc(a1-3)]GlcNAc(b1-3)Gal(b1-4)[Fuc(a1-3)]GlcNAc; settings: glycan notation: IUPAC condensed, linker removed; mutation: F335Y
Summary of the method: as §1

[21] = molecular target: Neu5Gc(b2-6)Gal(b1-4)GlcNAc; settings: glycan notation: IUPAC condensed, linker removed
Summary of the method: as §1

Binder | glycan array binding signal (z-score) [1] | glycan array binding signal (z-score) [2] | glycan array binding signal (z-score) [3] | glycan array binding signal (z-score) [4] | glycan array binding signal (z-score) [5] | glycan array binding signal (z-score) [6] | glycan array binding signal (z-score) [7] | glycan array binding signal (z-score) [8] | glycan array binding signal (z-score) [9] | glycan array binding signal (z-score) [10] | glycan array binding signal (z-score) [11] | glycan array binding signal (z-score) [12] | glycan array binding signal (z-score) [13] | glycan array binding signal (z-score) [14] | glycan array binding signal (z-score) [15] | glycan array binding signal (z-score) [16] | glycan array binding signal (z-score) [17] | glycan array binding signal (z-score) [18] | glycan array binding signal (z-score) [19] | glycan array binding signal (z-score) [20] | glycan array binding signal (z-score) [21]
Surfactant Protein D (Human); Neck + Carbohydrate Recognition Domain (NCRD) (Homo sapiens) (protein) MLLFLLSALVLLTQPLGYLEAEMKTYSHRTMPSACTLVMCSSVESGLPGRDRDGREGPRGEKGDPGLPGAAGQAGMPGQAGPVGPKGDNGSVGEPGPKGDTGPSGPPGPPGVPGPAGREGALGKQGNIGPQGKPGPKGEAGPKGEVGAPGMQGSAGARGLAGPKGERGVPGERGVPGNTGAAGSAGAMGPQGSPGARGPPGLKGDKGIPGDKGAKGESGLPDVASLRQQVEALQGQVQHLQAAFSQYKKVELFPNGQSVGEKIFKTAQFVKPFTEAQLLCTQAGGQLASPRSAAENAALQQLVVAKNEAAFLSMTDSKTEGKFTYPTGESLVYSNWAPGEPNDDGGSEDCVEIYTNGKWNDRACGEKRLVVCEF | -0.184 | -0.189 | -0.183 | -0.189 | -0.185 | -0.191 | -0.187 | -0.189 | -0.18 | -0.193 | -0.187 | 5.87 | 7.66 | 7.37 | 5.84 | 7.18 | 3.93 | -0.19 | -0.178 | -0.122 | –
AMA (Arum maculatun) (protein) MAKLLLLLLLPAIVGLAVPRSAAAVGSNYMLSGETLNTDGRLTNGELTLIMQVDCNLVLYHGGWQSNTANNGRDCKLTLTDFGELVIKSGTGSTVWSSGSKQSMKGNYAAVVHPEGRLVIYGPSVFKINPSGAGLNGLPLRNIPLTNNMLFSGQVLYGDGTLSARNHKLVMQGDCNMVLYGGKYGWQSNTHGNGKYCFAMLTHKGELVIRDDDFKSVWSSKSSSKQGDYVFILQDDSLAIIYGPAVFSTGSKKMISMVTN | – | – | – | – | – | – | – | – | – | – | – | – | – | – | – | – | – | – | – | – | -0.21
